Data as given in PubChem BioAssay AID1508600 (Functional Genomics Laboratory (NCATS/FGL), 2020).
The campaign covered roughly 53,000 sequences. About 3,700 (7%) were called active. This is one part of a sample in which actives are shown more often than they occur. Values without a mark were called inactive.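 How the source made its calls: active means gene knockdowns whose robust z-score for IL-1 alpha signal is at least 2 or at most -2, so actives lie on both sides; inactive means the rest.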

Test: Components of the Cytosolic LPS Sensing Pathway: Gene Identification via Genome-wide siRNA Screen;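 further: robust z of the log signal after scaling to non-targeting control siRNA wells of the plate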
Settings: RAW264.7 macrophages, IL-1a HTRF, actives lie on both sides, screened at 100 nM (by protocol), cells primed 5 h with Pam3CSK4 first
Outline: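 IL-1a HTRF of supernatants after 24 hour LipidA transfection of Pam3CSK4-primed (5 hours) RAW264.7 cells, 48h post-siRNA transfection (100 nM). Scores: percent of plate negative-control median, then log-based robust z-score.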

Point of comparison: GGAUUUAUCCCAAAAUCUATT against Tmem26, z-score 0.42. Against it:
- GGUAUUCCUCUAGAUCAGATT against Dysf — higher, 0.627
- GGAUUUGGAGCAGGUGGAUTT against Avpr1b — lower, -0.97
- GCCCUGAACUACCUAGAAATT against Alg5 — higher, 1.58
- GGUUAAGAUUCCAGAGCCATT against Prune1 — lower, -0.297
- GGAGAAUCUGGUCUGGGUATT against Septin4 — higher, 1.04
- GGGCAAGUAUGGCUAUGUGTT against Pram1 — lower, -0.178
- GGCCAAGAGAAUCUAAAGATT against Strn4 — lower, -0.338
- UGUAACCAUGGUUACCGUGTT against Olfr1513 — lower, 0.311
- GGCUGAGAACAUCAAAAAATT against Folh1 — higher, 0.816
- GGAAUUGAGGUGAUGGAUATT against Sfxn4 — lower, -0.144
- CGGGAUCUAUCCACUGAUGTT against Nrbp2 — lower, -0.983
- GCUCUAUGGAUCCUUGGAGTT against Zfp574 — higher, 0.772
- GCUCAAUGUGACAGUGGUGTT against Elane — lower, 0.38
- GGAAACCGUUCUCAUUAAATT against Mrpl30 — higher, 0.599
- GGUUUGGUUGAAAUUGAACTT against Smc5 — lower, -1.16
- CCUCAUGGUGAUGAUAUCCTT against Taar6 — lower, -1.35
- CGACAAUGCCAUCGAUUCGTT against Sdc3 — lower, 0.0399
- GGUCACACUUUCUUUGGAATT against Tcf25 — higher, 0.775
- CCUAAAGACGUGCAAUAUGTT against Zfp287 — higher, 0.526
- GGUUGUUCAUGAGCCGAACTT against Rpl18 — lower, -0.0641
- GGGUGCGGAAAUUCAUUAATT against Mpv17l2 — higher, 0.803
- GGCGCAGUAUCACAGUCUUTT against Tle1 — higher, 1.02
- GGUUCCAACAAUUGUAAAGTT against Chl1 — lower, -0.00378
- GGAUUUUAAACAAAAGACCTT against Stard13 — higher, 0.718
- GGUUCACGGUUUAUAAAGUTT against Sgk3 — lower, -0.652
- GCUCCUGUACAGUUCAAACTT against Mrpl17 — lower, 0.0768
- GGAGAAGGUAGUUCUGAAATT against Slc7a11 — lower, -0.349
- GCACAACAUCACGGUGAACTT against Adcy5 — lower, -0.672
- CCACUAUGCUUCUUGGAAUTT against Serpini2 — lower, -0.73
- GGACAAAAGACACAUGUUGTT against Miip — lower, -0.674
- GGAUUUUCACAUUGCAUCUTT against Dmrtc1a — higher, 1.49
- GUUUUAGGCAACCUUGGGUTT against Olfr1038-ps — lower, -0.14
- CCCAAAAUACAUCAUCAAUTT against Psmc2 — lower, -0.444
- GGACAACCACUUUAAGCUUTT against Tars2 — higher, 1.04
- GCCUACGUUACCUUGAUCCTT against Slc16a12 — lower, 0.0774
- CCGGUAUUUAGGAACUGCCTT against Irak2 — lower, -1.66
- GGAGUCAACACACAUCAAGTT against Zfp13 — higher, 1
- GGAAACCUGGAAACAGUUUTT against Apol7c — lower, 0.377
- GCGACGGAAGUCUUUAUUATT against Nostrin — lower, -0.163
- GGGUGAAGUAGGUGAAAAATT against H2-M10.6 — lower, -0.361
- CGUAGCUAAUCCGUAAAAGTT against 1700120K04Rik — lower, -1.93
- GGACAAAUCAGUUCUGCGUTT against Car13 — lower, 0.105
- GGAACUUGGUAUUUAGAUCTT against Rhot2 — lower, 0.295
- GGAUGAGUUUGACAAGCUGTT against Rhou — lower, -0.735
- GUGUCAACCUAAGCUUGGCTT against Tlx3 — lower, -1.19
- GGUGUACCUCUGAAAAAAATT against Zbp1 — lower, -1.5
- AGAACGGAACCAUAGGGAATT against Cmc2 — lower, -0.897
- GGUAGUUCAGAUCUGAUUUTT against Svep1 — higher, 0.599
- AUGGAAUCCAGUAUAGAGCTT against Cep44 — higher, 0.713
- GGAAGAAUGUAGGAGGAAGTT against Sln — lower, 0.246
- GGUAUGAUCAAUGACUUACTT against Serpine1 — lower, -0.165
- GGCUGACUUUCUGUCACAGTT against Olfr655 — higher, 1.03
- GCCUGAAUUCCACUACUCGTT against Def8 — higher, 0.551
- GGACAAGCUGAGGUGAAAATT against Maats1 — lower, -1.08
- GGAUGACUACAAAUGCAAATT against E230015B07Rik — lower, -0.155
- GCUAGGAUUUCAGCAUAUATT against Adra1a — lower, 0.29
- GGUCCUAACCGACAUGUCUTT against Vrk1 — lower, 0.305
- CGUAGUGUUCUGUGUUUAUTT against Mif — higher, 1.36
- GGACUUAGUACCUGAUAACTT against Rtraf — higher, 0.838
- GCCUAUUGUCAGAAAAGUUTT against Usp4 — lower, -0.385
- GGGACUCAACCUAUAUCUUTT against Gnpat — lower, 0.118
- GGAUUUCGAGAUAACUAUGTT against Tbr1 — lower, -0.0186
- CGUAUGGAGUCCAUUACUATT against Frmd4b — lower, 0.341
- GGAUUCAAACAAUGAGCUCTT against Fam126b — higher, 0.9
- GGCGGAUCUCUUGAGUGUUTT against Glyctk — lower, 0.213
- GGUAUCAUUUACUUUGAACTT against Gtf2f2 — lower, -0.0825
- GCCAGUUCAUACAAGAGGGTT against Zfp946 — higher, 0.623
- GGAGAUCACAGCAAUCCGATT against Ccna1 — lower, -1.01
- GGGCGGAGCAUUUUUCUUGTT against Ube2d2b — higher, 0.483
- GGAAGAUGACAGUGCUGUATT against Utp25 — lower, -0.868
- GGGAUAAGUACUCUGCUAATT against Sorcs3 — lower, -0.146
- CCAAGGGUCACCUAUUUUUTT against Kcna5 — higher, 1.97
- CCUGCAUUAGCAUGUUAGGTT against Gfral — lower, -0.483
- GGUAGCUAAGAAGUUUAUUTT against Dck — higher, 1.55
- GGAUCAAAUAACAAUGACATT against Hfm1 — lower, -0.567
- GGCCAUGGUUCUAUAGGACTT against Zbtb37 — higher, 0.764
- GCUUGUAAAUGGAACGACATT against 0610012G03Rik — lower, -0.69
- CCAUAUUUUACCCAAAAGCTT against Prune1 — lower, -1.04
- CGAAGGAGUCAAAACUGGGTT against Klk1b8 — lower, -1.79
- GGAGAUCUCACCGACAUUGTT against Cpt1c — lower, -1.22
- CCUACUCGUAUAAUCUUCUTT against Ago3 — higher, 0.496
- GCGUUUGGGCCGGAAGAAATT against Smo — higher, 0.57
- GGCAGUUUGAGAUUGUGUCTT against Thbs2 — lower, -0.00379
- GCUCAUCGAGCCUGUACACTT against Med26 — lower, -0.296
- GGUGGAACCCAAUGACACCTT against Cers5 — higher, 1.21
- GGUAGUUGUGCCAGAAAAATT against Garre1 — lower, 0.0675
- GGACCCUCUAGAUGACCAATT against Trem2 — lower, -1.09

In the case of AUGCUUUUUGGAGCCAUAUTT against Olfr307, the z-score was 3.07 (active).
In the case of GGAGACACUGAAUGUGACATT against Ttyh1, the z-score was -2.03 (active).
With GGCUACAAGGAGAAGUUUGTT against Traf3 the z-score was 2.02 (active).
In the case of GGAAGAUGAAGAGUCAGAGTT against Setd1b, the z-score was -2.52 (active).
With GGAUGAGAACAGCAACCAGTT against Bcl7b the z-score was -2.22 (active).
With GCAGAAAGCACACUCCUACTT against Psors1c2 the z-score was -2.02 (active).
For “GGAAAAGAAACCAGUUUCUTT against C230012O17Rik”, the z-score was -2.07 (active).
For CCUUUGAACCUCUAACUUUTT against Xpnpep1, the z-score was 3.62 (active).
With GGGACUCUAAAAACAAUGATT against Zkscan14 the z-score was 2.67 (active).
With GGACAGCAGCAACAACAUCTT against Dnase1l3 the z-score was -2.04 (active).
For GGAGGAAAAGAGACAGCUCTT against Kank2, the z-score was -2.41 (active).
With CGUUGCAGUCUAAGCUUGUTT against Rabac1 the z-score was 4.44 (active).
For CGUACACCGUAUUCAUGACTT against Rapgef5, the z-score was 3.6 (active).
With CCGGUUGAGUUCACAGAAUTT against Atad3aos the z-score was -2.44 (active).
With GCUACUUUGACAUGCACACTT against Caly the z-score was 2.1 (active).
With GUAUGUUGACAUUUGCCUGTT against Olfr113 the z-score was -2.05 (active).
In the case of “GGUUCCUACGAGUUCACUGTT against B130024G19Rik”, the z-score was -2.76 (active).
With GGCUUUGCUACUUGGGAUATT against Wdr86 the z-score was 3.16 (active).
In the case of GGCUUCUACCUUCGAGACUTT against Carns1, the z-score was -2.3 (active).
